“And” between values parts separate entries of the source, which are not always exact repeats. Equal values may be shown once. Out of some 220,000 compounds screened, about 530 (0.24%) were called active. This excerpt belongs to a sample that is enriched for actives. Results with a measured potency or affinity are listed apart. Unmarked numbers belong to inactive results. Rule as the data show it: active = inhibition above about 13%; inconclusive = no clear call, values can overlap the other calls; inactive = below that.
molecular target: Bifunctional protein GlmU (Mycobacterium tuberculosis (strain ATCC 25618 / H37Rv)) (UniProt P9WMN3); test: inhibition of mycobacterial GlmU enzyme – biochemical, glucosamine-1-phosphate acetyltransferase (AID 1376);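 also: 0% = complete reaction with vehicle and 100% = reaction without substrate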; conditions: M. tuberculosis GlmU acetyltransferase enzyme assay; active compounds read high;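 tested at 30 µM in the primary screen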
Sequence (P9WMN3 whole entry, looked up): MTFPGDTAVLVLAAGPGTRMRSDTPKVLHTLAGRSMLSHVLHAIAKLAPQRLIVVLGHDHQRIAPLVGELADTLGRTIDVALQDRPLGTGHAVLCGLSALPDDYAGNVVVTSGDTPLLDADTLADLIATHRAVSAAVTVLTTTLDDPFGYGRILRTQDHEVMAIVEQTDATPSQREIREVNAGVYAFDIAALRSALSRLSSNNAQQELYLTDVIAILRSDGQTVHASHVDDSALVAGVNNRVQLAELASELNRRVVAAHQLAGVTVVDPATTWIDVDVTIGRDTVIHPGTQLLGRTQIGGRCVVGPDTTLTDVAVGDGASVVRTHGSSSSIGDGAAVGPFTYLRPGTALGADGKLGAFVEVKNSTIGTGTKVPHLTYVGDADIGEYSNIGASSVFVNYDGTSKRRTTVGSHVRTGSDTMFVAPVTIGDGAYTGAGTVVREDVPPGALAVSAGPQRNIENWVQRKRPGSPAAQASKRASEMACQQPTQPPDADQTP

For `O=C(CCC1CCCCC1)Nc1c2c(nn1-c1ccc(F)cc1)CS(=O)C2` (configuration not stated), which inhibition is on record?
Its inhibition is -0.99%.

With `O=CC(Br)P(=O)(N1CCOCC1)N1CCOCC1` (configuration not stated) as the molecule, how does the inhibition read?
The inhibition was 13.9% (active).

With `CCc1ccc(C(=O)N/N=C/c2cccc3ccccc23)nc1` as the molecule, how does the inhibition read?
Its inhibition is -1.08%.

`Cc1cc(NC(=O)C2CCCCC2C(=O)O)no1` (configuration not stated) was tested. Which inhibition did it give?
Its inhibition is -2.61%.

`C/C(=N\OCc1ccc(C#N)cc1)c1cc2ccccc2o1` was tested. Which inhibition did it give?
The inhibition was 14% (active).

`C/C=C(/C)C(=O)Nc1cccc(C2=NOC3(C2)C[C@@H](C(N)=O)N(C(=O)CC(c2ccccc2)c2ccccc2)C3)c1` (some centres not stated) was tested. Which inhibition did it give?
Its inhibition is 2.91%.

Which inhibition does the source give for `O=C1C(Cl)=C(Nc2ccccc2)C(=O)c2ccccc21` here?
Its inhibition is -4.13%.

How did the inhibition turn out when `Cc1ccc(C(=O)N/N=C\c2ccc(-c3ccc(Cl)c(Cl)c3)o2)cn1` was run?
Its inhibition is -1.63%.

Which inhibition does the source give for `O=C1C(Cl)=C(Nc2ccccc2O)C(=O)N1c1ccccc1` here?
Its inhibition is 42.6% (active).

`CCN(CC)C(=S)SC1=CCS(=O)(=O)C1` was tested. Which inhibition did it give?
Its inhibition is -2.51%.

With `Cc1ccc(C[n+]2cccc(-c3ccccc3)c2)c(C)c1` as the molecule, how does the inhibition read?
The inhibition was -2.52%.

For `N#CC(C#N)=Cc1cccn1-c1ccc(C(=O)O)cc1`, which inhibition is on record?
Its inhibition is 13.8% (active).

`COc1ccc(-c2nc3scc(-c4ccccc4)n3n2)cc1` was tested. Which inhibition did it give?
The inhibition was 5.16%.

Which inhibition does the source give for `O=C1CCCC2=C1C1c3ccccc3C(=O)N1c1ccc(C(=O)c3ccccc3)cc1N2` (configuration not stated) here?
The inhibition was 0.1%.

`COC(=O)CCCC1=CC2=C(c3ccccc3)C(=O)C(C)(OC(=O)C3CCCC3)C(=O)C2=CN1C1CC1` (configuration not stated) was tested. Which inhibition did it give?
Its inhibition is 1.9%.

For `O=C1N=C(N2CCOCC2)S/C1=C\c1ccc(-c2ccccc2Cl)o1`, which inhibition is on record?
Its inhibition is 2.7%.

How did the inhibition turn out when `O=C(NCc1ccncc1)C(=O)C1C(=O)Nc2ccccc21` (configuration not stated) was run?
The inhibition was -1.35%.

With `CSc1ccccc1NC(=O)Nc1ccc(Cl)cc1` as the molecule, how does the inhibition read?
The inhibition was 1.07%.

How did the inhibition turn out when `CCOC(=O)c1cnc(SCC#N)nc1N` was run?
The inhibition was 0.91%.

With `Fc1ccc(OCc2nc3ccccc3s2)cc1` as the molecule, how does the inhibition read?
The inhibition was 0.65%.

For `O=c1c2c([nH]c3ccccc13)CCCCC2`, which inhibition is on record?
Its inhibition is 5.9%.

Which inhibition does the source give for `Nc1c(C(=O)Nc2ccccc2)sc2nc3c(c(-c4ccco4)c12)CCC3` here?
Its inhibition is -1.21%.

How did the inhibition turn out when `CCOC(=O)COc1cnc2ccccc2n1` was run?
The inhibition was 1.75%.

For `CC(C)Oc1ccc(C2CC(=O)NC3=C2C(=O)CCC3)cc1` (configuration not stated), which inhibition is on record?
Its inhibition is -5.28%.

With `CCOC(=O)c1nc2sc3c(c2c(=O)[nH]1)CCCC3` as the molecule, how does the inhibition read?
Its inhibition is 4.84% and 1.97%.

Which inhibition does the source give for `Cc1nn(-c2ccccc2)c(=S)c2ccccc12` here?
Its inhibition is -0.11%.

With `CC(C)(CN=C1NS(=O)(=O)c2ccccc21)CNC(=O)CN1C(=O)c2ccccc2C1=O` as the molecule, how does the inhibition read?
Its inhibition is 0.96%.

With `O=C(O)C(Cc1ccccc1)N1C(=O)/C(=C/c2cccs2)SC1=S` (configuration not stated) as the molecule, how does the inhibition read?
Its inhibition is 17.4% (active).

For `Cc1cc(Br)ccc1SCC(=O)OCC(=O)Nc1ncc(C(F)(F)F)cc1Cl`, which inhibition is on record?
Its inhibition is 1.65%.

Which inhibition does the source give for `Cc1c(Cl)c([N+](=O)[O-])nn1CCCC(=O)Nc1cccc(Cl)c1Cl` here?
The inhibition was -3.35%.

For `Cc1coc(NC(=O)CSc2nc(-c3ccc(Cl)cc3)cc(C(F)(F)F)c2C#N)n1`, which inhibition is on record?
The inhibition was 3.77%.

`Cc1nn(C(=O)Cn2ccc([N+](=O)[O-])n2)c(C)c1Br` was tested. Which inhibition did it give?
Its inhibition is 17.6% (active).

With `COc1cc(NC(=O)CCCSc2nc(-c3ccco3)cc(C(F)(F)F)n2)cc(OC)c1OC` as the molecule, how does the inhibition read?
Its inhibition is -3.07%.

For `COc1ccc(OC)c(NC(=O)CCN2CCCCCC2)c1`, which inhibition is on record?
Its inhibition is -10.2%.

Which inhibition does the source give for `COc1ccc(F)cc1S(=O)(=O)Nc1ccc2c(c1)OCO2` here?
Its inhibition is 14.9% (active).

For `O=S(=O)(Nc1nc(CN2CCOCC2)nc2sc3c(c12)CCCC3)c1cc(F)ccc1F`, which inhibition is on record?
Its inhibition is 2.36% and -0.91%.

Which inhibition does the source give for `O=C1NC(=O)N(c2ccc(Cl)cc2)C(=O)/C1=C\c1ccc(Sc2nc3ccccc3[nH]2)o1` here?
Its inhibition is 12.5%.

Which inhibition does the source give for `Nc1c(C(=O)N2CCCCC2)sc(=S)n1-c1ccccc1` here?
Its inhibition is -0.25%.

For `CC(CCc1ccccc1)NC(=O)C1CCCN(c2nnc(-n3cccc3)s2)C1` (configuration not stated), which inhibition is on record?
Its inhibition is 7.96%.

Which inhibition does the source give for `O=C(CSc1nnc(-c2ccco2)c(-c2ccco2)n1)c1ccccc1` here?
Its inhibition is 0.16%.

`CCCCC(=O)c1c(O)c2ccccc2oc1=O` was tested. Which inhibition did it give?
Its inhibition is 0.58%.

With `O=C(NCCCN1CCOCC1)c1sc2cc(Cl)ccc2c1Cl` as the molecule, how does the inhibition read?
The inhibition was 4.82%.

Which inhibition does the source give for `COc1ccc(NC(=O)c2cc3nc(-c4ccccc4)cc(-c4ccccc4)n3n2)c(OC)c1` here?
Its inhibition is 20.8% (active).

Which inhibition does the source give for `N#Cc1c(Nc2ccc(Cl)cc2)s[nH]c1=O` here?
Its inhibition is 4.63%.

`O=C1NC(=O)/C(=C\c2ccc(O)cc2O)S1` was tested. Which inhibition did it give?
The inhibition was 12.9% (active).

With `O=[N+]([O-])c1ccc2nccn2c1` as the molecule, how does the inhibition read?
The inhibition was 2.74%.

How did the inhibition turn out when `CCC(c1ccccc1)c1nnc(NC(=O)c2ccco2)s1` (configuration not stated) was run?
The inhibition was 4.36%.

With `CNC(=S)Nc1ccc(Nc2ccccc2)cc1` as the molecule, how does the inhibition read?
The inhibition was 1.36%.

How did the inhibition turn out when `CN1C(=O)NC(=O)/C(=C/c2ccc(C(=O)O)cc2)C1=O` was run?
Its inhibition is 2.77%.

How did the inhibition turn out when `CC(C)C(OC(=O)c1ccco1)C(=O)NC1CCCCC1` (configuration not stated) was run?
The inhibition was 1.45%.

`Cc1ccc(C)c(/C(O)=C2\C(=O)C(=O)N(CCCn3ccnc3)C2c2ccncc2)c1` (configuration not stated) was tested. Which inhibition did it give?
The inhibition was -3.1%.

How did the inhibition turn out when `COc1ccccc1/C=N/NC(=O)C(=O)NCc1cccnc1` was run?
Its inhibition is 3.16%.

With `COC(=O)C1NN=C(C(=O)c2ccccc2)C1c1ccccc1` (configuration not stated) as the molecule, how does the inhibition read?
The inhibition was -3.17%.

How did the inhibition turn out when `CCC(=O)NC1=C(NC(C)c2ccccc2)C(=O)c2ccccc2C1=O` (configuration not stated) was run?
The inhibition was 4.92%.

Which inhibition does the source give for `CSc1nccc(Oc2cncc(Cl)c2)n1` here?
Its inhibition is 2.56%.

Which inhibition does the source give for `CC(=O)c1ccc(C)cc1OC(=O)c1cccc(F)c1` here?
Its inhibition is 3.37%.

For `CCSc1ccccc1C(=O)NC1CCCCC1`, which inhibition is on record?
Its inhibition is 2.94%.

Which inhibition does the source give for `Oc1ccc(/C=N/NC(=S)Nc2cccnc2)c(O)c1` here?
Its inhibition is 3.56%.

With `O=C(Nc1cccc2ccccc12)C1CCN(C(=O)Cc2ccccc2)CC1` as the molecule, how does the inhibition read?
The inhibition was 0.74%.

With `C/C(=N\NC(=O)c1nn(C)c(C)c1Br)c1cccc(NC(=O)c2ccc(F)cc2)c1` as the molecule, how does the inhibition read?
The inhibition was -3.49%.

Which inhibition does the source give for `Cc1cc(C(F)F)n2ncc(C(=O)NCc3ccccc3)c2n1` here?
The inhibition was 1.36%.

How did the inhibition turn out when `Cn1c(SCC(N)=O)nnc1C1CCN(C(=O)NCc2ccccc2)CC1` was run?
Its inhibition is 2.81%.

Source: PubChem BioAssay AID1376 (SRMLSC, 2008)
